# In PubChem BioAssay AID2314 (National Center for Advancing Translational Sciences (NCATS), 2010):
# “And” between values parts separate entries of the source, which are not always exact repeats. Equal entries are not always repeated. Out of some 300,000 compounds screened, about 37,000 (12%) were called active. Rule as the data show it: active = max response mostly above about 13% (no sharp cut-off); inactive = mostly below about 14%. The entries come from a sample that favours actives as a whole.
# Experiment: Cycloheximide Counterscreen for Small Molecule Inhibitors of Shiga Toxin; also: read at 38.3 µM for the half of the compounds with a filed dose; 0% is about no effect
# Conditions: cell reporter, cycloheximide protein synthesis inhibition counterscreen; hits give high values
row,SMILES,max response
1,O=C(Nc1nnc(Cc2ccccc2)s1)c1cnccn1,9.38% (inactive)
2,COc1ccc(S(=O)(=O)N2CCN(c3ccc(F)cc3)CC2)cc1-c1noc(C)n1,10.5% (inactive)
3,Cc1nnc(SCC(=O)N2CCc3ccccc32)n1-c1ccccc1,-1.58% (inactive)
4,NC(=O)CC(NC(=O)Cc1cccc2ccccc12)c1ccc(NCc2cc(F)ccc2F)c([N+](=O)[O-])c1 (configuration not stated),-1.72% (inactive)
5,Cc1cccc(-c2nc(Nc3ccc(O)cc3)c3ccccc3n2)c1,-0.236% (inactive)
6,Cc1[nH]c(=O)c(C(=O)/C=C/c2ccccc2)c2c1CCCC2,-1.39% (inactive)
7,O=C(N/N=C/c1ccc(O)c(O)c1)C1c2ccccc2Oc2ccccc21,-0.597% (inactive)
8,O=C1c2ccccc2C2=Nc3ccccc3SC(c3ccccc3F)C12 (configuration not stated),9.05% (inactive)
9,CC1CCCN(S(=O)(=O)c2ccc(N(C(=O)c3cnccn3)C(C(=O)NC3CCCCC3)c3cccs3)cc2)C1 (configuration not stated),-3.46% (inactive)
10,COc1ccc(N2CCN(C(=O)c3cn(C)c4ccc(S(=O)(=O)N5CCOCC5)cc4c3=O)CC2)cc1,0.725% (inactive)
11,COc1cc2c(C(=O)O)c(C)n(C)c2c2ccccc12,-4.45% (inactive)
12,CCOCc1nnc(NC(=O)CSc2ccc(C)cc2)s1,-1.61% (inactive)
13,COCn1c(C(O)c2ccccc2)cc2ccccc21 (configuration not stated),5.67% (inactive)
14,CCN(CC)C(=O)CC1(c2ccccc2OC)CCOC(C(C)C)C1 (configuration not stated),-2.61% (inactive)
15,COC(=O)C1=C(Nc2ccc(C)cc2)C=C(C)C(C(=O)OC)C1c1ccc(F)cc1 (configuration not stated),10.3% (inactive)
16,COc1ccc(S(=O)(=O)N(CC(=O)N/N=C/c2ccccc2C(=O)O)c2ccccc2OC)cc1,1.7% (inactive)
17,COc1cccc(CNC(=O)Cn2c(=O)oc3cc(S(=O)(=O)N4CCCCC4)ccc32)c1,9.69% (inactive)
18,CCOc1ccc(C2C3=C(CCCC3=O)N(CC(=O)O)C3=C2C(=O)CCC3)cc1,-3.14% (inactive)
19,Cc1ccccc1C(=O)N1CCN(c2ccc(NC(=O)c3cccs3)cc2)CC1,-1.82% (inactive)
20,Oc1ccc(CN2CCN(c3ncccn3)CC2)cc1,-3.1% (inactive)
21,COc1ccc2c(c1OC)C(=O)c1ccccc1C2=O,2.67% (inactive)
22,COc1cccc(/C=N/Nc2ncc(C(F)(F)F)cc2Cl)c1O,12.5% (inactive)
23,CCCNC(=O)Nc1ccccc1C(=O)Nc1ccc(OC)cc1,2.17% (inactive)
24,Nn1c(SCc2ccccc2)nnc1C1CCCCC1,38.2% (active)
25,Cc1cc(SCC(=O)c2ccccc2)nc(SCC(=O)c2ccccc2)n1,6.74% (inactive)

row,SMILES,max response
1,Cc1cc(NC(=O)Nc2ccccc2)n(-c2ccccc2)n1,18.1% (active)
2,CN(CC(=O)Nc1ccccc1F)CC(=O)Nc1ccccc1Br,27.5% (inactive)
3,O=[N+]([O-])c1cc(Br)c(O)c(/C=N/Nc2nc3ccccc3s2)c1,26% (inactive)
4,CC(C)CCN(C(=O)c1csnn1)C(C(=O)NC1CCCC1)c1ccccc1 (configuration not stated),-2.45% (inactive)
5,C=CCNC(=S)N/N=C/c1ccc(C)s1,31.5% (active)
6,Cc1cccc(N(C(=O)c2csnn2)C(C(=O)NCc2ccccc2)c2ccncc2)c1 (configuration not stated),-3.2% (inactive)
7,O=[N+]([O-])c1ccccc1NCc1ccc(Cl)cc1,19.5% (active)
8,COc1ccc(N(C(=O)CNC(=O)c2ccco2)C(C(=O)NCC2CCCO2)c2ccccc2)cc1Cl (configuration not stated),-3.36% (inactive)
9,Cc1ccc(C(=O)N/C(=C\c2cn(S(=O)(=O)N(C)C)c3ccccc23)C(=O)N2CCCC2)cc1,-4.36% (inactive)
10,C/C(=N/OC(=O)c1ccc(Br)cc1)c1ccc(C)cc1,4.97% (inactive)
11,O=C1/C(=C\c2ccccc2Cl)SC(=S)N1CCC(=O)N1CCCc2ccccc21,-2.48% (inactive)
12,COc1cc(/C=N/n2c(C)n[nH]c2=S)ccc1OCc1ccccc1,25.8% (active)
13,CC(=O)N(C)c1ccc(NC(=O)Nc2cccc3ccccc23)cc1,33% (active)
14,COc1ccc(Cc2nnc(NC(=O)c3ccc(OC)cc3OC)s2)cc1,31.5% (active)
15,Cc1ccc(NC(=O)c2cc(-c3ccc(C)o3)nc3ccccc23)nc1,-0.954% (inactive)
16,COc1ccc(C(=O)O/N=C(\N)Cc2ccc(Cl)cc2Cl)cc1OC,4.82% (inactive)
17,CCOc1ccc(C(=O)NCCCN2CCCC2=O)cc1,16.9% (active)
18,COCCNC(=S)c1ccc(OC)cc1,5.78% (inactive)
19,Cc1ccn2c(=O)c(C(=O)NCCC3=CCCCC3)c(O)nc2c1,16.1% (inactive)
20,O=C(Cc1nn[nH]n1)NCCC1=CCCCC1,-1.06% (inactive)
21,CC(=O)c1c(C)oc2ccc(NS(=O)(=O)c3ccccc3)cc12,-4.79% (inactive)
22,Cc1ccc(Nc2nc(N)nc(CN3CCN(Cc4ccccc4)CC3)n2)cc1Cl,-3.89% (inactive)
23,COc1ccc(C2Nc3ccccc3C(=O)N2c2ccc(Cl)cc2)cc1Cn1cc([N+](=O)[O-])cn1 (configuration not stated),46.2% (active)
24,O=C1c2ccccc2C(=O)N1c1cccc2ccccc12,-0.411% (inactive)
25,COc1cc2ccccc2cc1C(=O)Nc1nc(C)c(C(C)=O)s1,33.8% (active)

row,SMILES,max response
1,COC(=O)N/N=C/c1ccc(-c2ccc(Cl)c(Cl)c2)o1,51.5% (active)
2,COc1cccc(-c2cc(C(=O)N3CCN(c4ccccc4OC)CC3)no2)c1,7.23% (inactive)
3,COc1ccc(-n2nc(C(=O)NCC(=O)N3CCC(C(N)=O)CC3)c3ccccc3c2=O)cc1OC,-3.96% (inactive)
4,Cc1occc1C(=O)Nc1cccc(Cn2cccn2)c1,10.7% (inactive)
5,Nc1cccc(-c2cc(-c3ccccc3)nc(-c3cccc(N)c3)n2)c1,-5.19% (inactive)
6,OCCC#Cc1ccc(CN2CCN(Cc3ccsc3)C(CCO)C2)cc1 (configuration not stated),11.5% (inactive)
7,O=C(Nc1ccn(Cc2ccccc2F)n1)c1ccc(COc2ccc(Cl)cc2Cl)o1,15.1% (active)
8,COc1cccc(S(=O)(=O)NCc2ccc(C(=O)NCc3ccccn3)cc2)c1,1.45% (inactive)
9,COc1ccc(C2(CNC(=O)C(c3ccccc3)c3ccccc3)CCOCC2)cc1OC,4.44% (inactive)
10,Cc1nc(Nc2ccc3c(c2)OCCO3)c2nnn(Cc3ccccc3Cl)c2n1,83.5% (active)
11,O=C(O)CCCn1c(=O)c2cccn2c2ccc(F)cc21,-0.924% (inactive)
12,COc1ccc(C(=O)Nc2ccccc2C(=O)N2CCN(c3ccccc3)CC2)cc1,11.6% (inactive)
13,COc1ccccc1NC(=S)N1CCN(c2ccc(F)cc2)CC1,-1.91% (inactive)
14,O=C(Cc1cccs1)Nc1ccc([N+](=O)[O-])cc1,-1.6% (inactive)
15,O=C(CSc1ccc(-c2ccc(Br)cc2)nn1)NCC1CCCO1 (configuration not stated),-3.31% (inactive)
16,COc1cccc(NC(=O)c2ccccc2N(Cc2ccccc2)S(C)(=O)=O)c1,1.56% (inactive)
17,CC1Cc2ccccc2N1C(=O)CSc1nc2ccccc2o1 (configuration not stated),42.4% (active)
18,O=C(Nc1cccc(Cl)c1)Nc1nnc(-c2ccccc2)o1,-4.47% (inactive)
19,Cc1cc(OC(=O)c2ccc(OC(C)C)cc2)c([N+](=O)[O-])c(=O)[nH]1,10.8% (inactive)
20,Cc1ccc(N(C)C(=O)Oc2cccc3ccc(C)nc23)cc1,-4.01% (inactive)
21,O=C(NC(=S)N1CCN(Cc2ccccc2)CC1)c1ccccc1,10.6% (inactive)
22,O=C(CNC(=O)c1ccc(-c2ccccc2)cc1)OCc1ccc(Cl)cc1,-0.931% (inactive)
23,CSc1nccc(NC(=O)c2ccc(C(C)(C)C)cc2)n1,38.6% (active)
24,COc1ccc(N2CC(C(=O)N[C@@H](C)C(=O)N3CCCCC3)CC2=O)cc1 (some centres not stated),-0.721% (inactive)
25,COc1ccc2[nH]cc(/C=C(/C#N)S(=O)(=O)c3ccccc3)c2c1,-3.42% (inactive)

row,SMILES,max response
1,CCC(=O)N1CCN(c2ccccc2NC(=O)COc2cccc(C)c2C)CC1,-0.942% (inactive)
2,COc1cnc(SCc2ccc(Cl)c(Cl)c2)nc1Cl,2.3% (inactive)
3,Cc1nonc1C1CCCN1C(=O)c1cc(COc2cccc(C(F)(F)F)c2)on1 (configuration not stated),27.6% (active)
4,Cc1nc(-c2ccccc2)sc1-c1nnc(C2CC2)o1,38.7% (active)
5,O=C(NCc1cccnc1)C12CC3CC(CC(C3)C1)C2,-4.42% (inactive)
6,Cc1ccc2c(=O)cc(C(=O)NCCc3ccc(S(N)(=O)=O)cc3)oc2c1C,-2.03% (inactive)
7,Cc1ccnc(NC(=O)c2ccco2)n1,10.2% (inactive)
8,Cc1cccc(Nc2nc(-c3ccccc3)cs2)n1,56.2% (active)
9,O=C(NCc1ccco1)/C(=C/c1cccc([N+](=O)[O-])c1)NC(=O)c1ccco1,1.87% (inactive)
10,CCCCCOc1ccc(CSC2=NCCN2)cc1[N+](=O)[O-],16.2% (active)
11,CC1CCN(CC(=O)Nc2nccs2)CC1,-2.21% (inactive)
12,O=C(O)CC(c1ccccc1F)N1Cc2ccccc2C1=O (configuration not stated),-3.84% (inactive)
13,O=C(NC(=S)Nc1cccc2c(O)cccc12)c1cccc(Br)c1,-1.87% (inactive)
14,COc1ccc(C)cc1Nc1nc(C)nc2c1oc1ccccc12,-2.13% (inactive)
15,S=c1[nH]nc(-c2cccnc2)n1/N=C/C(Cl)=C\c1ccccc1,-2.93% (inactive)
16,CCOC(=O)C1=C(C)NC(=O)N(C(C)=O)C1c1ccc(Cl)cc1 (configuration not stated),-4.1% (inactive)
17,CC(C)(C)C(=O)N(Cc1ccccc1)c1ccccn1,0.801% (inactive)
18,COc1ccc2c3c1O[C@H]1C[C@@H](O)C=C[C@@]31CCN(C)C2,-0.885% (inactive) and -4.86% (inactive)
19,NS(=O)(=O)c1ccc(Nc2nc(-c3ccccc3)cs2)cc1,18.5% (inactive)
20,CCOCCCNC(=O)c1cn(CC(C)C)c(=O)c2c1c1ccccc1n2C,1.59% (inactive)
21,c1ccc(CSc2nnc(-c3ccco3)c(-c3ccco3)n2)cc1,5.66% (inactive)
22,O=C(Nc1cccc(OC(=O)N2CCCCC2)c1)N1CCOCC1,5.17% (inactive)
